Casp6 inh – human caspase-6 inhibitors, primary screen, biochemical, VEID-R110 fluorescence, single point, set 2. P55212. 350,000 tested, 0.53% active. inhibition, % at 12.5 µM. purified caspase-6, Z-VEID-R110 cleavage fluorescence;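 active means mean inhibition across replicates at least about 35%, with every replicate also reaching that limit, limit read from the data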
Target sequence (P55212 24-179 limits assumed): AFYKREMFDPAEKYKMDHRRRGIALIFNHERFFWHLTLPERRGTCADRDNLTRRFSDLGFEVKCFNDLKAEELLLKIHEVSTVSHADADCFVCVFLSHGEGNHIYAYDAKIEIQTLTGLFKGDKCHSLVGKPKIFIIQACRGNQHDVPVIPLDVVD
Target sequence (P55212 194-293 limits assumed): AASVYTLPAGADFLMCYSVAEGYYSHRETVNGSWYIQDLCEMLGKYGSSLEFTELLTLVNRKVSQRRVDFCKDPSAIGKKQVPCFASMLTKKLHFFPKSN
NSD2 inh – NSD2 histone methyltransferase inhibitors, primary screen, biochemical, AlphaScreen, single concentration, set 2 | Histone-lysine N-methyltransferase NSD2 (Homo sapiens), O96028 | NSD2 peptide methylation, 120 min | inhibition, % at 12.5 µM | 310,000 tested, 0.54% active; in the data active means inhibition above about 50%
SIRT5 block – SIRT5 desuccinylase inhibitors, primary screen, biochemical, fluorescence imaging, single point, set 5 | Purified SirT5, succinyl-peptide AMC, trypsin-coupled fluorescence | inhibition, % at 15 µM | 330,000 tested, 1.1% active | AID 652115, 2013; in the data active means inhibition above about 15%
UBC9 SUMO inh – inhibitors of in vitro SUMOylation cascade, primary screen, biochemical, HTRF, uHTS. AID 2006, 2009. 290,000 tested, 0.36% active. inhibition, % at 35 µM. SUMO-conjugating enzyme UBC9 (Homo sapiens), P63279. HTRF SUMOylation assay, SAE1/SAE2 + UBC9; in the data active means inhibition above about 50%, passing the limit was not always enough
Target sequence (P63279 whole entry, looked up): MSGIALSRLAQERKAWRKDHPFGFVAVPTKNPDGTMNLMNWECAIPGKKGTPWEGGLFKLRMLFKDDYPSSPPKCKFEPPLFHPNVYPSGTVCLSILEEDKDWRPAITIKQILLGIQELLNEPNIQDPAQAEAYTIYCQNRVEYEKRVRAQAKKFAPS
Of the large screens only hits and unclear results are named; the others gave an inactive call. In the library only some 1.6% were active in any assay of this set; here they are far more common.

Cc1noc(C)c1S(=O)(=O)N(C)C[C@H]1Oc2ccc(NS(=O)(=O)c3ccccc3)cc2CC(=O)N([C@@H](C)CO)C[C@H]1C	none (no result: NSD2 inh, UBC9 SUMO inh)
COc1ccc(S(=O)(=O)N(C)C[C@H]2Oc3cc(C#CC4CCCC4)ccc3S(=O)(=O)N([C@H](C)CO)C[C@@H]2C)cc1	SIRT5 block 15 (no result: NSD2 inh, UBC9 SUMO inh)
COc1nc(C)c2cc(C)oc2n1	Casp6 inh 51
COc1ccc(S(=O)(=O)N(C)[C@H]2C[C@H]3c4cc(Oc5ccccc5C)ccc4CCN3C(=O)[C@H]2[C@H](C)O)cc1	SIRT5 block 17 (no result: NSD2 inh, UBC9 SUMO inh)
C[C@@H]1CN([C@H](C)CO)C(=O)c2cc(NC(=O)C3CCCCC3)ccc2O[C@@H]1CN(C)Cc1ccc(C(=O)O)cc1	none (no result: NSD2 inh, UBC9 SUMO inh)
C[C@H](CO)N1C[C@H](C)[C@H](CN(C)C(=O)NC2CCCCC2)Oc2cc(C#Cc3cccc(F)c3)ccc2S1(=O)=O	none (no result: NSD2 inh, UBC9 SUMO inh)
C[C@H](CO)N1C[C@H](C)[C@@H](CN(C)Cc2ccc(C(F)(F)F)cc2)Oc2ccc(NS(C)(=O)=O)cc2CC1=O	SIRT5 block 16 (no result: NSD2 inh, UBC9 SUMO inh)
COc1ccc(Cl)cc1NC(=O)CCN1CCN(Cc2ccccc2)CC1	SIRT5 block 22
Cc1c(CC(=O)N2CCN(C(=O)C3COc4ccccc4O3)CC2)c(=O)oc2c(C)c(O)ccc12 (configuration not stated)	UBC9 SUMO inh 50
CC1CC2C(C(O)CC3(C)C2CCC3(O)C(=O)CO)C2(C)C=CC(=O)C=C12 (configuration not stated)	SIRT5 block 35 (no result: UBC9 SUMO inh)
Cc1oc(-c2ccc(Cl)cc2)nc1CN1CCCC(C(=O)N2CCOCC2)C1 (configuration not stated)	SIRT5 block 22
c1ccc(-c2nc(-c3cccs3)[nH]c2-c2ccccc2)cc1	SIRT5 block 15
COc1ccc(S(=O)(=O)N(C)C[C@@H]2OCc3ccccc3-c3c(n(C)c4ccccc34)C(=O)N([C@H](C)CO)C[C@H]2C)cc1	SIRT5 block 16 (no result: NSD2 inh, UBC9 SUMO inh)
COc1cc(-c2nc(-c3ccccc3)c(-c3cccs3)[nH]2)cc(OC)c1OC	none (no result: Casp6 inh, SIRT5 block)
CC(C)NC(=O)N1C[C@H]2[C@@H](c3ccccc31)[C@@H](CO)N2Cc1ccccc1	none (no result: NSD2 inh, UBC9 SUMO inh)
C[C@@H]1CN([C@H](C)CO)C(=O)c2cccc(NS(C)(=O)=O)c2O[C@@H]1CN(C)S(C)(=O)=O	none (no result: NSD2 inh, UBC9 SUMO inh)
Cc1nc2ccc(NS(=O)(=O)c3c(F)cc(F)cc3Br)cc2s1	Casp6 inh 40 (no result: UBC9 SUMO inh)
CCN(CC)c1nc(N)c2c(N)nc(OC)cc2c1C#N	Casp6 inh 51 (no result: NSD2 inh, SIRT5 block, UBC9 SUMO inh)
COc1cc(C2c3c([nH]c(=O)[nH]c3=O)Nc3ccc4ccccc4c32)cc(OC)c1OC (configuration not stated)	UBC9 SUMO inh 77
C[C@@H]1CN([C@@H](C)CO)C(=O)c2cccc(NC(=O)C3CCOCC3)c2O[C@@H]1CN(C)C	none (no result: NSD2 inh, UBC9 SUMO inh)
CCCCN1C(=O)C(O)=C(C(C)=O)C1c1ccccc1 (configuration not stated)	none (no result: Casp6 inh, SIRT5 block)
CC(C)c1cn(CC[C@@H]2CC[C@@H](NC(=O)C3CCCC3)[C@@H](CO)O2)nn1	none (no result: NSD2 inh, UBC9 SUMO inh)
CCOc1ccc2cc(C#N)c(SCC(=O)N3CCC(C)CC3)nc2c1	none (no result: Casp6 inh, NSD2 inh, SIRT5 block)
C[C@@H]1CN([C@@H](C)CO)C(=O)c2cc(NS(=O)(=O)c3cn(C)cn3)ccc2O[C@H]1CN(C)S(=O)(=O)c1ccc(Cl)cc1	none (no result: NSD2 inh, UBC9 SUMO inh)
Cc1ccc(S(=O)(=O)N(C)C[C@H]2Oc3ccc(NC(=O)CCCN(C)C)cc3CC(=O)N([C@@H](C)CO)C[C@@H]2C)cc1	none (no result: NSD2 inh, UBC9 SUMO inh)
Cc1ccc(S(=O)(=O)N(C)C[C@H]2OCc3ccccc3-c3c(n(C)c4ccccc34)C(=O)N([C@H](C)CO)C[C@H]2C)cc1	SIRT5 block 20 (no result: NSD2 inh, UBC9 SUMO inh)
O=C(OC1CCOC1=O)c1cc(Cl)ccc1[N+](=O)[O-] (configuration not stated)	SIRT5 block 98
N#Cc1c(C#N)c(O)c2ccccc2c1O	none (no result: NSD2 inh)
O=[N+]([O-])c1cccc(S(=O)(=O)N/N=C\c2ccc3c(c2)OCO3)c1	SIRT5 block 20
Cc1ccc(-c2nnn(CC(=O)N(Cc3ccco3)C(C(=O)NC(C)(C)C)c3ccc(C)o3)n2)o1 (configuration not stated)	SIRT5 block 18
COC(=O)C1C(O)C(C)C(O)C(C)(O)/C=C\C=C(/C)C(=O)Nc2c(C)c(OC(C)=O)c3c(c2O)C(=O)C(C)=C2OCOC(=C23)/C(C)=C/C(C)(O)C(O)C(C)C1O (configuration not stated)	Casp6 inh 57
Cc1cc(C)n(CCc2nc(-c3ccco3)cs2)n1	Casp6 inh 58
CNC(=O)C[C@H]1C(=O)N(CCc2ccccc2)C[C@@H]1c1ccc(OC)cc1	none (no result: NSD2 inh, UBC9 SUMO inh)
CCOC(=O)CSc1nc2cc(OCC)ccc2cc1C#N	SIRT5 block 21
Cc1ccccc1-c1ccc([C@@H]2[C@@H](CO)N3CCCCN(C(=O)Nc4ccc(F)cc4)C[C@@H]23)cc1	SIRT5 block 15 (no result: NSD2 inh, UBC9 SUMO inh)
CCCCNc1c([N+](=O)[O-])ncn1C	none
O=C(Nc1ccccc1)N1C[C@@H]2[C@H](c3ccccc31)[C@@H](CO)N2CC1CCCC1	SIRT5 block 19 (no result: NSD2 inh, UBC9 SUMO inh)
C[C@H](CO)N1C[C@H](C)[C@@H](CN(C)C)Oc2c(NS(C)(=O)=O)cccc2C1=O	none (no result: NSD2 inh, UBC9 SUMO inh)
O=C(Nc1ccccc1[N+](=O)[O-])c1cc(S(=O)(=O)Nc2ccccn2)ccc1Cl	none
CN(C)CCN1CCN(C2CN(Cc3cn(Cc4ccccc4C(F)(F)F)nn3)S(=O)(=O)C2)CC1 (configuration not stated)	SIRT5 block 21 (no result: NSD2 inh, UBC9 SUMO inh)
Oc1c(C=C2N=c3ccccc3=N2)sc(=S)n1-c1ccccc1	none
CCC(=O)OCCNc1cc(SCCC(=O)OC)c2nonc2c1[N+](=O)[O-]	UBC9 SUMO inh 63 (no result: Casp6 inh, SIRT5 block)
C[C@@H]1CCCCO[C@@H](CN(C)C(=O)CCCN(C)C)[C@@H](C)CN([C@H](C)CO)C(=O)c2cc(NC(=O)c3ccccc3)ccc2O1	none (no result: Casp6 inh, NSD2 inh, UBC9 SUMO inh)
CCC(=O)OCCNc1cc(Sc2nccn2C)c2nonc2c1[N+](=O)[O-]	none (no result: Casp6 inh, NSD2 inh, SIRT5 block)
COc1cc(C2Nc3cccc4cccc(c34)N2)ccc1OC(C)=O	UBC9 SUMO inh 64 (no result: Casp6 inh, NSD2 inh, SIRT5 block)
CC(=O)N1c2c(cc(Br)cc2S(=O)(=O)NCc2cccnc2)CC1C (configuration not stated)	none (no result: Casp6 inh, NSD2 inh, SIRT5 block)
O=C(C1CCCCC1)N1CC2(C1)[C@H](c1ccccc1)[C@H](CO)N2Cc1ccccc1F	none (no result: NSD2 inh, UBC9 SUMO inh)
Cc1noc(C)c1NC(=O)N(C)C[C@H]1OCCCC[C@@H](C)Oc2ccc(NC(=O)c3ccccc3)cc2C(=O)N([C@@H](C)CO)C[C@H]1C	none (no result: NSD2 inh, UBC9 SUMO inh)
C[C@H]1COc2cc(NCCO)ccc2S(=O)(=O)N1	SIRT5 block 19 (no result: NSD2 inh, UBC9 SUMO inh)
Cc1nn(-c2ccccc2)c(C)c1/C=N/n1c(-c2ccc(Cl)cc2)n[nH]c1=S	SIRT5 block 17
CN(CC(=O)Nc1ccc(Cl)c(C(F)(F)F)c1)C(=O)c1cc(=O)c2ccccc2o1	SIRT5 block 22 (no result: UBC9 SUMO inh)
C[C@@H]1CN([C@H](C)CO)S(=O)(=O)c2ccc(C#Cc3cccc(F)c3)cc2O[C@@H]1CN(C)C(=O)NC1CCCCC1	SIRT5 block 17 (no result: NSD2 inh, UBC9 SUMO inh)
C[C@@H]1CN([C@H](C)CO)C(=O)c2c(c3ccccc3n2C)-c2ccccc2CO[C@H]1CN(C)Cc1ccc2c(c1)OCO2	none (no result: NSD2 inh, UBC9 SUMO inh)
CCCNC(=O)C[C@H]1CC[C@@H]2[C@@H](COc3ccc(NC(=O)Nc4ccccc4F)cc3C(=O)N2C)O1	none (no result: NSD2 inh, UBC9 SUMO inh)
Cc1[nH][nH]c(=O)c1C(c1cc([N+](=O)[O-])ccc1O)c1c(C)[nH][nH]c1=O	SIRT5 block 26
O=C(Cc1ccccn1)NCC[C@@H]1CC[C@@H](NC(=O)c2ccccc2F)[C@@H](CO)O1	none (no result: NSD2 inh, UBC9 SUMO inh)

Source: PubChem (several laboratories)
